Screening data: PubChem, National Center for Advancing Translational Sciences (NCATS)
Shown are actives, neighbours in structure and some others; about 7.1% of the full set was active somewhere.
SW480 rerep: A quantitative high throughput screen for small molecules that induce DNA re-replication in SW480 colon adenocarcinoma cells; 340,000 compounds, 1.8% hits; Potency, µM (series often up to 46.1 µM), for the others: at the top dose re-replication activation, usual class: activators; SW480 DNA re-replication, Hoechst DNA content imaging, 48 h; note: potency is the fitted concentration of half-maximal effect; % of control where 0% means no effect; nearly all actives have a fitted effect of over 55% in size
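Quantitative HTS format with DMSO vehicle controls; 48 hr drug incubation at 37 C, then 40 min Hoechst staining and scanning imager measurement at 405 nm excitation.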
ATXN viability: Viability Counterscreen for Primary qHTS for Inhibitors of ATXN expression; S2 cells (HEK-293 line with an ATXN2-luciferase reporter) viability, CellTiter-Fluor protease fluorescence, 24 h; AID 651635, 2014; Potency, µM (titrated, usually from 56.7 µM), usual class: cytotoxic; 400,000 compounds, 0.49% hits; note: potency is the fitted concentration of half-maximal effect; nearly all actives have a fitted effect of over 40% in size
PINK1 modulator: A Quantitative High throughput Screen to Identify Chemical Modulators of PINK1 Expression. PINK1 immunofluorescence, high-content cytometry, 24 h. Potency, µM (series often up to 76.6 µM), without a hit: at the top dose activation (PINK1 increase), actives largely listed as activators. 410,000 compounds, 0.2% hits. AID 624263, 2012; active = well fitted activation curve with a large enough effect; inconclusive = small, poorly fitted or top-dose-only effect; cell line not stated here; note: potency is the fitted concentration of half-maximal effect; % of control where 0% means no effect; nearly all actives have a fitted effect of over 65% in size
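Stable cell line treated 24 h with compounds at 5 concentrations (CCCP controls), then fixed and immunostained for PINK1 plus nuclear and cell stains; PINK1 immunofluorescence quantified by laser-scanning microplate cytometry.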
MCF10A rereplic: A quantitative high throughput screen for small molecules that induce DNA re-replication in MCF 10a normal breast cells. MCF 10A DNA re-replication, Hoechst nuclear intensity, 48 h. 350,000 compounds, 2.9% hits. Potency, µM (doses to about 46.1 µM), without a hit: at the highest dose activity, positive = re-replication, hits mostly activators; note: potency is the fitted concentration of half-maximal effect; % of control where 0% means no effect; nearly all actives have a fitted effect of over 50% in size
ATXN2 expr inh: Primary qHTS for Inhibitors of ATXN expression; HEK-293 ATXN2-luciferase reporter, luminescence, 24 h; Potency, µM (titrated, usually from 57 µM), for inactives: top-dose activity change, negative = inhibition, most hits filed as inhibitors; 360,000 compounds, 0.72% hits; note: potency is the fitted concentration of half-maximal effect; % is set by controls: 0 for no effect and ±100 for the full control effect; nearly all actives have a fitted effect of over 55% in size
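ATXN2-luciferase reporter cells (luciferase flanked by upstream and downstream ATXN2 gene portions) were treated 24 h at 37 °C with compounds at up to 57 uM. SteadyGlo luminescence gave expression; GF-AFC fluorescence gave viability.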
IL1B secr inh: qHTS for Inhibitors of Inflammasome Signaling: IL-1-beta AlphaLISA Primary Screen; THP-1 LPS/ATP IL-1B secretion, AlphaLISA, 16 h; hits give low values; activity change, % at 57.5 µM; 360,000 compounds, 4.7% hits; AID 743279, 2014; in the data active = activity change below about -50%; inconclusive = mostly about -30% to -49%; note: % is set by controls: 0 for no effect and ±100 for the full control effect
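Secreted IL-1B measured by AlphaLISA bead assay after 16 h compound exposure of THP-1 cells; compounds (final up to 57.5 uM) added 1 h before LPS (250 ng/mL) and ATP (1.25 mM) stimulation; lower signal means less secretion.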
* marks the source's active call; other numbers are inactive results; i = inactive; ? = inconclusive; . = no result given; [ ] = remark or other dose. Unless noted, calls come from the whole dose curve; as a rule, active = well fitted curve in the direction sought with a large enough effect; inconclusive = small, poorly fitted or top-dose-only effect, or another doubt; inactive = no such curve, though single readings can be large; an effect the other way counts as inactive or inconclusive.

SMILES	SW480 rerep	ATXN viability	PINK1 modulator	MCF10A rereplic	ATXN2 expr inh	IL1B secr inh
COC(=O)c1ccccc1NC(=O)Cn1cc(S(=O)(=O)Cc2ccccc2F)c2ccccc21	.	.	-2%	.	.	.
CCC(=O)N1CCN(c2ccc(NC(=O)COc3ccc(C)cc3C)cc2)CC1	0%	?	-1%	13%	-35%	22
CCOc1ccc(-n2c(=O)c3c(C)c(C(=O)N(C)C)sc3n(CC(=O)Nc3c(C)cc(C)cc3C)c2=O)cc1	.	.	0%	.	.	.
Cc1ccc(S(=O)(=O)Nc2cccnc2Oc2ccc(Cl)cc2)cc1	-9%	i	-1%	1%	-9%	0
COc1ccc(-n2c(COc3ccc(Cl)cc3)nnc2SCc2ccc(C#N)cc2)cc1	2%	?	13%[38.3 µM]	15%	-23%	-12
COc1ccc(N(CC(=O)Nc2ccc(C)c(C)c2)S(=O)(=O)c2c(C)n[nH]c2C)cc1	7%	i	-1%	9%	11%	-124*
CCOC(=O)N1CC=C2C(C#N)=C(N)C(C#N)(C#N)[C@H](c3ccsc3)[C@H]2C1	12%	i	5%[38.3 µM]	12%	-28%	23
CCN(c1ccccc1)S(=O)(=O)c1ccc(N)c(OC)c1	11µM*	i	4%	18µM*	-21%	10
Cn1nc(C(=O)NCCN2Cc3ccccc3OC(c3ccsc3)C2)c2ccccc2c1=O (centres undefined)	.	i	2%	.	.	.
CCCCN=C1NN=C(c2ccc3c(c2)OCCO3)CS1	?	i	-2%	12%	-35%	-63*
COc1ccc2sc(NC(=O)NC(=O)c3c(Cl)cccc3Cl)nc2c1	3%[9.22 µM]	i	0%	?	21%	-88*
O=C(COc1ccccc1)NCC(c1ccco1)N1CCN(c2ccccc2F)CC1 (centres undefined)	?	i	2%	82%	-12%	-14
CN1C(=O)/C(=C/c2ccccc2Cl)Sc2ccc(C(=O)N3CCCC3)cc21	-8%	i	-1%	18µM*	.	-11
O=C(CN1CCOCC1)Nc1ccc(Br)cn1	21µM*	i	0%[38.3 µM]	?	13%	9
CN(C)CCCN(C(=O)c1ccc(S(=O)(=O)N2CCCCCC2)cc1)c1nc2c(F)cc(F)cc2s1	9%	i	3%	8%	-6%	-86*
CC[C@@H]1CC=C[C@H]2[C@H]1C(=O)N(Cc1ccccc1)[C@H]2c1ccoc1	2%[9.22 µM]	.	-1%	8.2µM*	?	-107*
Cc1ccc(-c2cc(C(=O)NCC(c3ccccc3)N(C)C)c3ccccc3n2)o1 (centres undefined)	26µM*	i	-2%	?	0%	-28
CCN1C/C(=C/c2ccc(OC)c(O)c2)C(=O)/C(=C/c2ccc(OC)c(O)c2)C1	?	?	3%	?	.	-72*
COc1ccc(-n2c(-c3ccc(Br)cc3)c[n+]3c2CCC3)cc1	2%	?	-1%	?	?	-67*
COc1cc(Cl)c(C)cc1NC(=O)CCc1c(C)nc2cc(-c3cccc(F)c3)nn2c1C	.	i	1%	.	13%	.
Cn1cc(CNC2CCN(c3cccc(NC(=O)c4cccnc4)c3)CC2)cn1	.	i	0%	.	.	.
COc1ccc(-c2[nH]c3ccccc3c2SCCNC(=O)c2cc3ccccc3oc2=O)cc1	13%	?	-1%	13%	9%	20
COc1ccccc1N=Cc1nc(-c2ccccc2)oc1OC(C)=O	2%	?	-2%	1%	-6%	37
S=C1NCN(Cc2cccnc2)CN1	-9%	i	-1%	-5%	-22%	-3
CC(C)OCCCNC(=O)CN1C(=O)c2cccnc2Sc2ccccc21	.	i	1%	.	10%	.
Cn1nc(-c2ccccc2F)c2cc(C(=O)N3CCN(c4ccccc4F)CC3)sc21	.	?	1%	.	?	.
